Screens from PubChem BioAssay.
Pol kappa inh-1 – inhibitors of human DNA polymerase kappa; purified Pol kappa, fluorescent DNA synthesis assay, 10 min; Potency, µM (top dose mostly 107 µM), inactives show top-dose activity, negative = inhibition, hits mostly inhibitors; hit rate 0.53% among 400,000; AID 588579; further: potency means the concentration at half of the fitted maximal effect; on the % scale 0 is the no-effect control and ±100 the full control effect
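Inhibition of 10 nM Pol kappa is measured by a fluorescent read-out at 0 and 10 min following addition of 50 nM substrate (final), with a 15-min room-temperature compound preincubation.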
Pol eta inh-1 – blocks human DNA polymerase eta activity. Potency, µM (top dose mostly 114 µM), inactives show top-dose activity change, negative = inhibition, most hits filed as inhibitors. hit rate 1.2% among 390,000. recombinant Pol eta, fluorescent DNA replication assay. Q9Y253. AID 588591; further: potency means the concentration at half of the fitted maximal effect; on the % scale 0 is the no-effect control and ±100 the full control effect
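Pol eta (10 nM) was preincubated with compounds for 15 min at room temperature, after which fluorescent replication substrate (50 nM final) was added to start the reaction. Fluorescence was read kinetically at 0 and 10 min.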
PGK inhibitor – blocks T. brucei phosphoglycerate kinase; P07378; PGK/GAPDH coupled, Kinase-Glo luminescence, 60 min; Potency, µM (series often up to 57.5 µM), for the others: top-dose activity change, negative = inhibition, usual class: inhibitors; hit rate 0.043% among 380,000; further: potency means the concentration at half of the fitted maximal effect; on the % scale 0 is the no-effect control and ±100 the full control effect; nearly all actives have a fitted effect of over 60% in size
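Recombinant glycosomal PGK reaction used 1,3-bisphosphoglycerate generated in-well by GAPDH (100nM final) in 100mM TEA pH 7.6, 5mM MgCl2, 0.01% Tween-20. After 60 minutes at room temperature, ATP was read by Kinase-Glo Plus luminescence end-point.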
FEN1 inh – blocks human flap endonuclease 1; P39748; Recombinant FEN1 flap cleavage, fluorescence, 15 min; Potency, µM (doses to about 114 µM), for inactives: top-dose activity change, negative = inhibition, actives largely listed as inhibitors; hit rate 0.35% among 390,000; AID 588795; further: potency means the concentration at half of the fitted maximal effect; on the % scale 0 is the no-effect control and ±100 the full control effect; nearly all actives have a fitted effect of over 65% in size
Target sequence (P39748 whole entry, looked up): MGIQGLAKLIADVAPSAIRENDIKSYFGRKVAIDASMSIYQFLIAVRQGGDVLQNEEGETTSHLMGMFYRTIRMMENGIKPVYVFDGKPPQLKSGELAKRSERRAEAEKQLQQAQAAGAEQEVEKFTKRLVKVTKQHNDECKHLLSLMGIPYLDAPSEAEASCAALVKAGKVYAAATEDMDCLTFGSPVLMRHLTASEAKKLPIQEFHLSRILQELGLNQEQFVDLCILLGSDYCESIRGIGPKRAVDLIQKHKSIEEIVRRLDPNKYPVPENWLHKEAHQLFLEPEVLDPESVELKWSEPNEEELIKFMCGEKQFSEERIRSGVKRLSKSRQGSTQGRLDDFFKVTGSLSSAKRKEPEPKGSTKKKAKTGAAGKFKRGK
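Recombinant FEN1 (10 nM) was preincubated with pin-transferred compounds for 15 min at room temperature, then flap DNA substrate (50 nM final) was added. Plates were read at 0 and 15 min, and normalized concentration–response data were fitted to a four-parameter Hill equation.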
POLB inh – blocks human DNA polymerase beta activity; Potency, µM (top dose mostly 114 µM), without a hit: at the top dose activity change, negative = inhibition, most hits filed as inhibitors; Pol beta primer extension/strand displacement, fluorescence kinetic; P06746; hit rate 1.3% among 340,000; further: potency means the concentration at half of the fitted maximal effect; on the % scale 0 is the no-effect control and ±100 the full control effect
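Enzyme-only controls used 10 nM Pol beta; buffer lacking enzyme served as negative control. Compound preincubated 15 min, then 50 nM substrate added; 0 and 10 min reads at room temperature.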
POLI inh – inhibitors of human DNA polymerase iota; Q9UNA4; Pol iota fluorescent replication assay, 10 min; Potency, µM (highest dose often 115 µM), inactives show top-dose activity, negative = inhibition, hits mostly inhibitors; hit rate 1% among 390,000; further: potency means the concentration at half of the fitted maximal effect
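Fluorescent replication assay read twice, at 0 min and 10 min after adding 50 nM (final) substrate. Enzyme (10 nM) and compounds were first incubated 15 min at room temperature; enzyme-free buffer wells were negative controls.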
GALK inh confirm – confirmation of human galactokinase (GALK) inhibitors | shares compounds with Pol eta inh-1 | purified GALK, Kinase-Glo ATP depletion luminescence | Potency, µM (top dose mostly 115 µM), without a hit: top-dose activity, negative = inhibition, most hits filed as inhibitors | hit rate 70% among 150 | AID 2015
Redox cycling – counter-screen for GALK inhibitors: redox cycling H2O2 generation; shares compounds with Pol eta inh-1; Phenol red-HRP H2O2 redox cycling, absorbance 600 nm; Potency, µM (doses to about 115 µM), for inactives: at the top dose activity change, negative = H2O2 signal, actives largely listed as inhibitors; hit rate 40% among 150
HEK293 viability – reduces HEK-293 cell viability in GALK counter-screen. HEK-293 viability, ATP luminescence (CellTiter-Glo), 24/48 h. hit rate 10% among 170. shares compounds with Pol eta inh-1. AID 2547. Potency, µM (series often up to 46.1 µM), without a hit: top-dose activity change, negative = cytotoxicity, usual class: inhibitors; further: potency means the concentration at half of the fitted maximal effect; on the % scale 0 is the no-effect control and ±100 the full control effect
Pol kappa inh-2 – Pol kappa (human) inhibition, cherry-pick confirmation | shares compounds with Pol eta inh-1 | purified Pol-kappa, fluorescent strand-displacement substrate | Potency, µM, actives largely listed as inhibitors | hit rate 76% among 920 | AID 720501; further: potency means the concentration at half of the fitted maximal effect
Pol eta inh-2 – Pol eta (human) inhibition, cherry-pick confirmation | Pol eta primer extension, TAMRA/BHQ fluorescence, 10 min | shares compounds with Pol eta inh-1 | Potency, µM, hits mostly inhibitors | hit rate 64% among 2,600; further: potency means the concentration at half of the fitted maximal effect
Numbers without * were called inactive; i = inactive; ? = inconclusive; . = no result shown; [ ] = another dose, or the depositor's remark. In the library only some 2.4% were active in any assay of this set; here they are far more common. The call rests on the fitted dose curve; in most records, active means well fitted curve in the direction sought with a large enough effect; inconclusive means small, poorly fitted or top-dose-only effect, or another doubt; inactive means no such curve, though single readings can be large; an effect the other way counts as inactive or inconclusive.

SMILES | Pol kappa inh-1 | Pol eta inh-1 | PGK inhibitor | FEN1 inh | POLB inh | POLI inh | others
Cc1cccc(-c2noc(-c3cc(C(C)C)[nH]n3)n2)c1 | -5.2% | -3.8% | -0.2% | 4.9% | -18.6% | 30.7%
O=C1CCCC2=C1C1(CCCC1)N=C(Nc1nc3ccccc3o1)N2 | . | . | . | . | 0.6% | . | HEK293 viability=-0.6%
Cc1cccc(CCNC(=O)c2ccc(CSCc3cccc(Cl)c3)o2)c1 | -17.3%[60.1 µM] | -9.0% | 6.8% | -16.6% | -4.3% | -7.0%
Cc1ccc(NC(=O)c2ccc(Br)o2)cc1S(=O)(=O)N(C)C | 6.4% | -0.8% | -7.1% | 9.2% | 12.9% | 25.3%
Nc1ccc(C(Cc2ccnc3ccccc23)Cc2ccnc3ccccc23)cc1 | -8.8% | . | . | -29.5% | . | 8.9%
O=C(COC(=O)c1ccc([N+](=O)[O-])s1)Nc1ccc(Cl)cn1 | -24.5% | -14.2% | 3.2% | -2.5% | ? | ?
CC(C)c1ccc(OCc2ccc(C(=O)O)o2)cc1 | -15.3% | 22.4µM* | -11.7% | -6.6% | 10µM* | ? | Pol kappa inh-2=42.3*;Pol eta inh-2=?
O=C(Nc1nnc(-c2ccccc2F)s1)C1CCCO1 (configuration not stated) | ? | 14.1µM* | -11.7% | 1.2% | 31.6µM* | 50.1µM* | Pol eta inh-2=?
O=C(O)c1ccc(S(=O)(=O)N2CCC(n3nnc4cc(C(F)(F)F)ccc43)CC2)cc1 | 0.0% | -19.3% | -5.1% | 0.9% | 20.6% | 109.7%
COc1cc(N(C(C)=O)c2ccc(O)c(C(=O)O)c2)c2ncccc2c1 | . | 50.1µM* | -4.7% | . | . | . | Pol eta inh-2=84.9*
COc1ccccc1CCNC(=O)C(C)Sc1nc(-c2ccccc2)cc(C(F)(F)F)n1 (configuration not stated) | -16.4% | -6.1% | -2.3% | -3.2% | 0.1% | -4.4%
COP(=O)(OC)c1ccc(NCc2cc(O)ccc2O)cc1 | ? | 10µM* | -3.1% | 79.4µM* | . | 10µM* | Pol eta inh-2=47.8*
Cc1cc(C(=O)NCc2cc(C(=O)O)co2)co1 | 79.4µM* | 20µM* | -12.2% | -7.2% | -7.0% | ? | Pol kappa inh-2=16.8*;Pol eta inh-2=30.1*
C/C(=N\Nc1ccc(C(=O)O)cc1)c1ccc(Br)cc1 | ? | 12.6µM* | ? | 1.8% | 20µM* | 39.8µM* | Pol eta inh-2=26.9*
CCC(C)NC(=O)c1ccccc1NC(=O)CN1C(=O)c2cccc3cccc1c23 (configuration not stated) | -6.0% | -4.4% | -7.0% | -12.7% | 0.4% | 27.4%
CC(C)CC(NC(=O)/C(=C/c1ccco1)NC(=O)c1ccc(Br)o1)C(=O)O (configuration not stated) | 70.8µM* | 22.4µM* | -13.0% | -22.8% | 0.1% | ? | Pol kappa inh-2=?
Cc1ccc(Cn2c(=O)n(CCCCC(=O)NCCc3ccc(Cl)cc3)c(=O)c3ccccc32)cc1 | -4.8% | -17.7% | 6.6% | 18.6% | 2.1% | 74.1%
